Laboratory results taken from PubChem BioAssay AID624405 (Broad Institute, 2012).
The campaign covered roughly 1,900 compounds. About 250 (13%) were called active. Inconclusive results (about 4%) are left out. These entries were drawn from the full list. Results with a measured potency or affinity are listed apart. Values without a mark were called inactive.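 The calls were made as follows: active = fitted curve reaches 40% rescue activity at or below the top valid dose, in every test run; inconclusive = test runs disagree, some active and some inactive; inactive = every run misses the threshold or moves the wrong way.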

assay: rescue of simvastatin-induced ATP loss – cell-based, C2C12 myotubes, ATP luminescence, cherry pick, dose response (AID 624405); details: 48 h, scaled: DMSO wells 0, geranylgeraniol wells 100; series mostly up to 19.5 µM; rescue activity (ATP increase): at the top concentration;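 also: myotubes are challenged with simvastatin at 10 µM to lower ATP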

| Compound | rescue activity (ATP increase) |
| --- | --- |
| CC(=O)c1cc(C#N)c(Oc2ccc(Cl)cc2Cl)nc1C | 17.6% |
| CC(=O)C1=C(O)C(=O)N(c2ccc(S(N)(=O)=O)cc2)C1c1ccccc1F (stereo not given) | 9.79% |
| C[C@@H]1CN([C@H](C)CO)C(=O)c2cc(C3=CCCCC3)cnc2O[C@@H]1CN(C)C(=O)Nc1ccc(F)cc1 | 14.7% |
| Cc1noc(C)c1NC(=O)Nc1ccc2c(c1)C(=O)N([C@@H](C)CO)C[C@@H](C)[C@@H](CN(C)C(=O)Nc1cccc3ccccc13)O2 | 0.347% [at 21 µM] |
| CC(O)CNc1nc2ccccc2n1-c1ncnc2sc3c(c12)CCC3 (stereo not given) | -34.9% |
| Oc1[nH]c2ccccc2c1C=NCC1CCCO1 (stereo not given) | -6.3% |
| CCOC(=O)C1=NN(C(=O)Cc2ccccc2)C(O)(c2ccc(Cl)cc2)C1 (stereo not given) | -31.4% |
| C[C@@H]1CN([C@@H](C)CO)C(=O)Cc2cc(NC(=O)Nc3cccc4ccccc34)ccc2O[C@@H]1CN(C)Cc1ccc(C(=O)Nc2ccccc2N)cc1 | 6.53% |
| C[C@@H]1CN([C@H](C)CO)C(=O)Cc2cc(NC(=O)Nc3cccc4ccccc34)ccc2O[C@H]1CN(C)Cc1ccc(C(=O)Nc2ccccc2N)cc1 | 27.3% [at 16 µM] |
| C[C@H]1CN([C@@H](C)CO)C(=O)Cc2cc(NC(=O)Nc3cccc4ccccc34)ccc2O[C@@H]1CN(C)Cc1ccc(C(=O)Nc2ccccc2N)cc1 | 13.8% |
| C[C@@H]1CN([C@H](C)CO)C(=O)Cc2cc(NC(=O)Nc3cccc4ccccc34)ccc2O[C@@H]1CN(C)Cc1ccc(C(=O)Nc2ccccc2N)cc1 | -6.86% [at 21 µM] |
| CCN(CC)C(=O)c1scc2c1OCCO2 | -1.7% |
| CC1CC(c2ccccc2)n2nc(N3C(=O)c4ccccc4C3=O)nc2N1 (stereo not given) | 0.638% |
| Cc1nnc(SCC(=O)NCc2ccccc2)n1-c1ccccc1 | 43.2% |
| c1ccc(CSc2nnc(-c3ccccn3)n2-c2ccccc2)cc1 | 26.3% |
| COc1ccc(CN(C)C[C@@H]2Oc3ccc(NC(=O)Cc4ccccc4)cc3CC(=O)N([C@H](C)CO)C[C@H]2C)cc1 | 3.11% |
| CC(=O)Nc1cccc(Nc2nc(-c3ccccc3F)nc3ccccc23)c1 | -35.7% |
| CCCC(=O)NC(=S)Nc1cccc(C(C)=O)c1 | -8.31% |
| CCN(C(=O)COC(=O)c1cnc(C)cn1)C1CCCCC1 | -7.24% |
| Cc1cc(C)c2c(c1)/C(=N/NS(=O)(=O)c1ccccc1)CCC2 | -46.4% |

| Compound | rescue activity (ATP increase) |
| --- | --- |
| Cc1ccccc1N(CC(=O)NC1CCCC1)C(=O)CS(=O)CC(=O)Nc1ccc2c(c1)OCO2 (stereo not given) | 15.3% |
| CC(C)C(=O)Nc1cc(S(=O)(=O)N2CCOCC2)ccc1N1CCCCC1 | -33.9% |
| CC1CCN(S(=O)(=O)c2ccc3ccccc3c2)CC1 | 60.1% |
| OCCNCc1cccc(-c2ccccc2)c1O | 14.2% |
| O=C(c1ccco1)N1CCN(C(=O)c2cc3sccc3n2Cc2ccccc2)CC1 | 18% |
| O=C(NCc1ccco1)C1CCN(C(=O)c2cc3sccc3n2Cc2ccc(F)cc2)CC1 | 36.2% |
| O=C(CN(c1ccc(F)cc1)S(=O)(=O)c1ccccc1)NCc1ccco1 | 6.02% |
| CC(C)Oc1ccc(C(=O)NCc2ccco2)cc1 | -11.3% |
| CCN1CCN(c2ccc(NC(=O)Cc3ccccc3)cc2)CC1 | -4.12% |
| O=S(=O)(c1cccc2nsnc12)N1CCOCC1 | 28.7% |
| COc1ccc(NC(=O)Nc2ccc3c(c2)C(=O)N([C@H](C)CO)C[C@@H](C)[C@@H](CN(C)Cc2ccc(C(F)(F)F)cc2)OCCCC[C@@H](C)O3)cc1 | -2.15% |
| CCC(C)(NC(=O)CNC(C)=O)C(=O)NC1CCCCC1 (stereo not given) | 1.71% |
| COc1ccc(C#Cc2cnc3c(c2)C(=O)N([C@@H](C)CO)C[C@@H](C)[C@H](CN(C)C(=O)Nc2cccc(OC)c2)O3)cc1 | 17.4% |
| CCOCCn1c(COc2ccccc2)nc2ccccc21 | 17.6% |
| CCOC(=O)c1ccc2c(c1)nc(COc1ccc(OC)cc1)n2CC | -4.99% |
| O=C(CCCCCn1c(=O)[nH]c2ccsc2c1=O)NCc1ccc(F)cc1 | 1.05% |
| CCc1ccc(NC(=O)c2cc(-c3cccs3)on2)cc1 | -4.74% |
| CCOC(=O)/C=C(\C)Nc1cc(C)nn1-c1ccccc1 | 10.6% |
| C[C@@H]1CN([C@H](C)CO)C(=O)c2cc(NC(=O)Cc3cn(C)c4ccccc34)ccc2O[C@H]1CN(C)S(=O)(=O)c1cccs1 | 14.4% |
| O=C(NCc1ccco1)C(c1ccc(F)cc1)N(Cc1cccnc1)C(=O)Cn1nnc2ccccc21 (stereo not given) | -5.93% |
